In PubChem BioAssay (Tox21):
Records with an inconclusive call do not appear. Entries that show only a call come without a potency. Active and inactive are the calls of the source. Unless noted, calls come from the whole dose curve; as a rule, active = well fitted curve in the direction sought with a large enough effect in the repeat runs; inconclusive = weak or mixed curves; inactive = no such curve, though single readings can be large; an effect the other way counts as inactive or inconclusive.

Key:
[1] = molecular target: Aryl hydrocarbon receptor (Homo sapiens) (UniProt P35869); test: qHTS assay to identify small molecule that activate the aryl hydrocarbon receptor (AhR) signaling pathway (AID 743085);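 note: HG2L7.5c1 human HepG2 liver cells with stably integrated DRE-driven firefly reporter; series mostly up to about 70 µM; nearly all actives have a fitted effect of over 15% in size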
Outline: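 AhR agonist activity is inferred from enhanced light output of a DRE-controlled firefly luciferase reporter in HepG2 cells, measured with ONE-Glo following 24 h treatment at 37C.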

[2] = qHTS assay to identify small molecule that activate the aryl hydrocarbon receptor (AhR) signaling pathway - cell viability counter screen (AID 743086); note: nearly all actives have a fitted effect of over 45% in size; note: potency is the fitted concentration of half-maximal effect
Outline: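 Cytotoxicity counter screen: CellTiter-Fluor signal (30 min, 37 C) in 4000 HepG2 cells/well carrying the DRE-luciferase reporter, following 24 h compound exposure at 37 C.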

[3] = qHTS assay to identify small molecule antagonists of the peroxisome proliferator-activated receptor gamma (PPARg) signaling pathway - cell viability counter screen (AID 743194); settings: Potency: co-treated with 50 nM rosiglitazone; note: nearly all actives have a fitted effect of over 55% in size
Outline: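 Viability was measured as CellTiter-Glo luminescence in GeneBLAzer PPARg UAS-bla HEK293H cells. These cells had been exposed 17 h at 37 C to compounds together with rosiglitazone at 50 nM final, with the beta-lactamase readout taken in the same wells.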

[4] = qHTS assay for small molecule agonists of the antioxidant response element (ARE) signaling pathway (AID 743202; active = well fitted activation curve with a large enough effect in the signal ratio in the repeat runs, not every such curve was filed as active; the % refers to the signal ratio; note: potency is the fitted concentration of half-maximal effect)
Outline: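 After 16 hours of compound treatment at 37 C, HepG2 cells with a stably integrated ARE-driven beta-lactamase reporter were loaded 2 hours at room temperature with LiveBLAzer B/G FRET substrate and fluorescence intensity measured.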

[5] = qHTS assay for small molecule agonists of the antioxidant response element (ARE) signaling pathway - cell viability counter screen (AID 743203; calls by dose curve; note: nearly all actives have a fitted effect of over 55% in size)
Outline: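 Viability counter screen: CellTiter-Glo luminescence, read after 30 min at room temperature, in ARE-bla HepG2 wells. Compound exposure lasted 16 h at 37C/5% CO2, following a 5 h pre-incubation of the cells after plating.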

[6] = qHTS assay for small molecule activators of the heat shock response signaling pathway - cell viability counter screen (AID 743209); note: nearly all actives have a fitted effect of over 50% in size
Outline: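 Cytotoxicity counter screen run in the same wells as the heat-shock bla reporter assay: HeLa HSE-bla cells, 5 h compound exposure at 37 C, viability read by CellTiter-Glo luminescence.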

[7] = qHTS assay for small molecule activators of the heat shock response signaling pathway (AID 743210; active = well fitted activation curve with a large enough effect in the signal ratio in the repeat runs, with a control signal flat, not every such curve was filed as active; the % refers to the signal ratio; note: series mostly up to about 63 µM)
Outline: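 Compound exposure lasted 5 h at 37 C in HeLa cells carrying a heat-shock-element-driven beta-lactamase reporter. Read-out: fluorescence intensity after 2.5 h room-temperature loading with LiveBLAzer B/G FRET substrate.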

[8] = qHTS assay to identify small molecule agonists of the peroxisome proliferator-activated receptor delta (PPARd) signaling pathway - cell viability counter screen (AID 743211); note: nearly all actives have a fitted effect of over 55% in size
Outline: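 qHTS cell viability: PPARd-bla HEK293H; 17 h cpd, 37C; CellTiter-Glo, luminescence at 30 min RT.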

[9] = qHTS assay to identify small molecule antagonists of the peroxisome proliferator-activated receptor delta (PPARd) signaling pathway - cell viability counter screen (AID 743213); note: nearly all actives have a fitted effect of over 50% in size
Outline: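 PPARd-bla HEK293H cells were treated with compounds plus agonist L165041 (300 nM final) for 17 h at 37 C. Viability was then read in the same wells by CellTiter-Glo luminescence after 30 min at room temperature.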

[10] = qHTS assay to identify small molecule agonists of the farnesoid-X-receptor (FXR) signaling pathway - cell viability counter screen (AID 743218); note: nearly all actives have a fitted effect of over 45% in size
Outline: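 Viability counter screen in the same wells: CellTiter-Glo luminescence, 30 min room-temperature incubation, measured after the beta-lactamase read. Cells were GeneBLAzer FXR-UAS-bla HEK 293T, compound-treated 16 h at 37C.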

[11] = qHTS assay to identify small molecule antagonists of the farnesoid-X-receptor (FXR) signaling pathway - cell viability counter screen (AID 743221; active = well fitted cell-killing curve with a large enough effect in the repeat runs, not every such curve was filed as active; note: nearly all actives have a fitted effect of over 50% in size)
Outline: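 After a 5 h settling period, FXR-bla HEK 293T cells receive compound and chenodeoxycholic acid (50 uM final) and incubate 16 h at 37 C; CellTiter-Glo luminescence, read after 30 min at room temperature, reports cell viability.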

[12] = molecular target: Vitamin D3 receptor (Homo sapiens) (UniProt P11473); test: qHTS assay to identify small molecule agonists of the vitamin D receptor (VDR) signaling pathway (AID 743222; calls by dose curve)
Outline: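 Agonist mode, beta-lactamase reporter: fluorescence from LiveBLAzer B/G FRET substrate (2 h, room temperature) read after 16 h compound treatment at 37 C of VDR-bla cells, which were pre-incubated 4 h after seeding.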

[13] = molecular target: Vitamin D3 receptor (Homo sapiens) (UniProt P11473); test: qHTS assay to identify small molecule antagonists of the vitamin D receptor (VDR) signaling pathway (AID 743223; active = well fitted inhibition curve with a large enough effect in the signal ratio in the repeat runs, not every such curve was filed as active; the % refers to the signal ratio)
Outline: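 Reporter line VDR-bla; stimulus 1alpha,25-(OH)2 vitamin D3, 3 nM final; compound co-addition, 16 h 37C/5% CO2; LiveBLAzer B/G substrate 2 h RT; fluorescence intensity.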

[14] = molecular target: Peroxisome proliferator-activated receptor gamma (Homo sapiens) (UniProt P37231); test: qHTS assay to identify small molecule agonists of the peroxisome proliferator-activated receptor gamma (PPARg) signaling pathway (AID 743094; active = well fitted activation curve with a large enough effect in the signal ratio in the repeat runs, not every such curve was filed as active; the % refers to the signal ratio)
Outline: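 Agonist activity was taken from a beta-lactamase reporter (FRET substrate, 1 h at room temperature) in HEK293H cells carrying a PPARg UAS-bla construct. Compounds in DMSO were incubated 17 h at 37C after a 5 h cell pre-incubation.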

[15] = molecular target: Peroxisome proliferator-activated receptor gamma (Homo sapiens) (UniProt P37231); test: qHTS assay to identify small molecule antagonists of the peroxisome proliferator-activated receptor gamma (PPARg) signaling pathway (AID 743191; calls by dose curve; note: series mostly up to about 63 µM; nearly all actives have a fitted effect of over 30% in size)
Outline: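 Beta-lactamase reporter under UAS control in HEK293H PPARg-bla cells; compound treatment 17 h at 37C. Read-out: fluorescence intensity after 1 h room-temperature incubation with LiveBLAzer B/G FRET substrate.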

[16] = molecular target: Peroxisome proliferator-activated receptor delta (Homo sapiens) (UniProt Q03181); test: qHTS assay to identify small molecule antagonists of the peroxisome proliferator-activated receptor delta (PPARd) signaling pathway (AID 743215; active = well fitted inhibition curve with a large enough effect in the signal ratio in the repeat runs, not every such curve was filed as active; the % refers to the signal ratio;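 note: cells stimulated with agonist L165041 at 300 nM final during compound exposure; series mostly up to about 62 µM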)
Outline: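 Agonist L165041 (300 nM final) added with compound to PPARd-bla HEK293H UAS-bla reporter cells; 17 h incubation at 37 C. Read-out: LiveBLAzer FRET substrate, 2 h at room temperature, fluorescence intensity.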

[17] = molecular target: Bile acid receptor (Homo sapiens) (UniProt Q96RI1); test: qHTS assay to identify small molecule antagonists of the farnesoid-X-receptor (FXR) signaling pathway (AID 743217; active = well fitted inhibition curve with a large enough effect in the signal ratio in the repeat runs, not every such curve was filed as active; the % refers to the signal ratio)
Outline: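 Antagonist mode: chenodeoxycholic acid at 50 uM final stimulates a UAS-driven beta-lactamase reporter in HEK 293T FXR-bla cells during 16 h, 37C compound exposure. Read-out is FRET substrate fluorescence after 2 h at room temperature.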

[18] = molecular target: Peroxisome proliferator-activated receptor delta (Homo sapiens) (UniProt Q03181); test: qHTS assay to identify small molecule agonists of the peroxisome proliferator-activated receptor delta (PPARd) signaling pathway (AID 743212; calls by dose curve;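 note: HEK293H cells with PPARd UAS beta-lactamase reporter GeneBLAzer system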)
Outline: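 Beta-lactamase reporter readout: a ratiometric FRET signal from the LiveBLAzer substrate after 2 h at room temperature. Compound exposure at 37 °C in PPARδ-bla HEK293H cells driven by an upstream activator sequence.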

[19] = qHTS assay to identify aromatase inhibitors - cell viability counter screen (AID 743084);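 note: cells stimulated with testosterone during compound exposure; nearly all actives have a fitted effect of over 55% in size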
[20] = molecular target: Bile acid receptor (Homo sapiens) (UniProt Q96RI1); test: qHTS assay to identify small molecule agonists of the farnesoid-X-receptor (FXR) signaling pathway (AID 743220; active = well fitted activation curve with a large enough effect in the signal ratio in the repeat runs, not every such curve was filed as active; the % refers to the signal ratio)
Outline: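 FXR-UAS-bla HEK 293T cells carrying a UAS-driven beta-lactamase reporter were plated for 5 h at 37C/5% CO2, then exposed to DMSO-dissolved Tox21 10K compounds for 16 h at 37C. A LiveBLAzer B/G FRET substrate was loaded for 2 h at room temperature before fluorescence reading.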

Chain of Bile acid receptor (Homo sapiens) (Q96RI1 whole entry, looked up): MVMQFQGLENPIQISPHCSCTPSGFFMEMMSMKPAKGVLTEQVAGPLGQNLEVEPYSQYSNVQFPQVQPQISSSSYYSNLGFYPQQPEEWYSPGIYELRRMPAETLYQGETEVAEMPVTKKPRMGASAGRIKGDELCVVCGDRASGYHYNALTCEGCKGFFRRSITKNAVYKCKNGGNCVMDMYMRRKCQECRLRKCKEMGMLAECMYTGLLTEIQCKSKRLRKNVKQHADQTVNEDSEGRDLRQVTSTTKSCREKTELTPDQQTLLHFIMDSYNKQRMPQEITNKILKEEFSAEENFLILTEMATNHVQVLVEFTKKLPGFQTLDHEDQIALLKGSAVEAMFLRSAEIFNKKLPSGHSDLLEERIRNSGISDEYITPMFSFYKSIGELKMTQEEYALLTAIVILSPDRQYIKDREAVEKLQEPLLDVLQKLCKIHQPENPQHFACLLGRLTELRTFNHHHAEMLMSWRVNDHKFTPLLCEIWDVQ
Chain of Peroxisome proliferator-activated receptor delta (Homo sapiens) (Q03181 whole entry, looked up): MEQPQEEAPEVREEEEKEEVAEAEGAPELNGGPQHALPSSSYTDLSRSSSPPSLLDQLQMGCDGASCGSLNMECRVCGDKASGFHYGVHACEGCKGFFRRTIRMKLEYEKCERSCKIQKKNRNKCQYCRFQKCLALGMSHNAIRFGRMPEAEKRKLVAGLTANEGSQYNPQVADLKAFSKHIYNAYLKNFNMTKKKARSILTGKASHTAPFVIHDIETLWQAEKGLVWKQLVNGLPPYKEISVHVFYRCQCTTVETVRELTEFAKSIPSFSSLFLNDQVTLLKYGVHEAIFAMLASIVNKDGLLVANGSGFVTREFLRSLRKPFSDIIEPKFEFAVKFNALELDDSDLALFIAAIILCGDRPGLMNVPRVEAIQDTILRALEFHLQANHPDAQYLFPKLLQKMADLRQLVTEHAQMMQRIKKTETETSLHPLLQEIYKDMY
Chain of Vitamin D3 receptor (Homo sapiens) (P11473 whole entry, looked up): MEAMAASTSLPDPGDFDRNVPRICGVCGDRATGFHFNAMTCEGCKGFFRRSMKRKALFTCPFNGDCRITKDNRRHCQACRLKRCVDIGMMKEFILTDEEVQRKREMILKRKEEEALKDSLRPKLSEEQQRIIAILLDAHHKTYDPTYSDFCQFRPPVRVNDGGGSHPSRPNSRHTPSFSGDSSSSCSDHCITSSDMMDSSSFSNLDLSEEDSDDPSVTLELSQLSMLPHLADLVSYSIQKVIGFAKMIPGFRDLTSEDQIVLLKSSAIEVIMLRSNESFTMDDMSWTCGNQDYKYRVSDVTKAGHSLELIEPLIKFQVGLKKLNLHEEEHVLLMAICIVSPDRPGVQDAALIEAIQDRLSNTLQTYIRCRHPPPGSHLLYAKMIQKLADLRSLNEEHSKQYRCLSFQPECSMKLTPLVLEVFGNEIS
Chain of Peroxisome proliferator-activated receptor gamma (Homo sapiens) (P37231 whole entry, looked up): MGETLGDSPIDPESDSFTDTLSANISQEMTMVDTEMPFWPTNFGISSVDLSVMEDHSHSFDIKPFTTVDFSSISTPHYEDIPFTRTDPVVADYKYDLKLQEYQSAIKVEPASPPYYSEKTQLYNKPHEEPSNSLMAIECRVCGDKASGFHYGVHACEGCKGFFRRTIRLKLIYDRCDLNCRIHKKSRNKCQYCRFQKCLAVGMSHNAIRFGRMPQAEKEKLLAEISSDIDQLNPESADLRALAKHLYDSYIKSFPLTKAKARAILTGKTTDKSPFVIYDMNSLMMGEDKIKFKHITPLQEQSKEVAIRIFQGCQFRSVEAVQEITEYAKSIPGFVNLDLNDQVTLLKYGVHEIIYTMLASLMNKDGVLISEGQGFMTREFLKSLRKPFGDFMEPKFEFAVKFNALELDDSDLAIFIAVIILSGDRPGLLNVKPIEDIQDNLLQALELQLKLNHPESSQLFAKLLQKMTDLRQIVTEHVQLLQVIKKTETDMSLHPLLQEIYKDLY
Chain of Aryl hydrocarbon receptor (Homo sapiens) (P35869 whole entry, looked up): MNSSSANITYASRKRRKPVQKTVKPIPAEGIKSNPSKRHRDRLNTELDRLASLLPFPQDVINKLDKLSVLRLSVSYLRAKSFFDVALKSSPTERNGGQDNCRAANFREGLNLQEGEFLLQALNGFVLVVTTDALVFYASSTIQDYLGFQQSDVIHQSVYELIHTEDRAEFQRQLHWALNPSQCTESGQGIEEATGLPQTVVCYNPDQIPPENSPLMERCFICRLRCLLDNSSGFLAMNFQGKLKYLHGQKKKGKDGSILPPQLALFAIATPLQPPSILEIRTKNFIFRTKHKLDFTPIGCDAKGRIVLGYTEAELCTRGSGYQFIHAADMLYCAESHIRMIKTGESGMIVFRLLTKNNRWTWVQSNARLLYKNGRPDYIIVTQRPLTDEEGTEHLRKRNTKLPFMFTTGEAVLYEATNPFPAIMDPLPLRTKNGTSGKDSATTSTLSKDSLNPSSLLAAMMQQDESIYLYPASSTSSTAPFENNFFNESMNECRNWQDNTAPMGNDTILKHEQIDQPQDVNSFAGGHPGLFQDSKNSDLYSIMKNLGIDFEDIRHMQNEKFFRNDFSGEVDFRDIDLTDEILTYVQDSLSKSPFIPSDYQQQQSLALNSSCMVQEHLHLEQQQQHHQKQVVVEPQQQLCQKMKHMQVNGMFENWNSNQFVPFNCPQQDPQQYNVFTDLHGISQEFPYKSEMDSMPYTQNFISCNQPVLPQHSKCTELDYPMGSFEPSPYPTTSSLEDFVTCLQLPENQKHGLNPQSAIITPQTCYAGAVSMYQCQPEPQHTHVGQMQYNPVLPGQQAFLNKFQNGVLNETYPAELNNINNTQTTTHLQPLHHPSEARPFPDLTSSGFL

CO/N=C(/C(=O)OC)c1ccccc1COc1ccccc1C
Potency [1]: inactive
Potency [2]: inactive
Potency [3]: inactive
Potency [4]: 19.3 µM (active)
Potency [5]: inactive
Potency [6]: inactive
outcome [7]: inactive
Potency [8]: inactive
Potency [9]: inactive
Potency [10]: inactive
Potency [11]: inactive
outcome [12]: inactive
outcome [13]: inactive

CC(C)O.CC(C)O.OCCN(CCO)CCO.OCCN(CCO)CCO.[Ti]
Potency [2]: inactive
Potency [3]: inactive
Potency [5]: inactive
Potency [6]: inactive
Potency [8]: inactive
Potency [9]: inactive
Potency [10]: inactive
Potency [11]: inactive

C=CC(=O)OCCCCO
Potency [2]: inactive
Potency [14]: inactive
Potency [15]: inactive
Potency [4]: 3.86 µM (active)
Potency [5]: inactive
Potency [8]: inactive
Potency [16]: inactive
Potency [17]: inactive
Potency [10]: inactive
Potency [11]: inactive

COP(=S)(OC)Oc1ccc([N+](=O)[O-])cc1Cl
Potency [2]: 61.1 µM (active)
Potency [15]: inactive
Potency [3]: inactive
Potency [5]: inactive
Potency [6]: inactive
outcome [7]: inactive
outcome [18]: inactive
Potency [16]: inactive
Potency [10]: inactive

COc1ccc(-c2ccccc2)cc1NNC(=O)OC(C)C
Potency [19]: inactive
Potency [5]: inactive
outcome [7]: inactive
Potency [8]: inactive
outcome [20]: inactive
outcome [12]: inactive

C=CC(=O)OCC(C)O (stereo not drawn)
Potency [2]: inactive
Potency [15]: inactive
Potency [3]: inactive
Potency [4]: 8.91 µM (active)
Potency [5]: inactive
Potency [6]: inactive
outcome [7]: inactive
Potency [8]: inactive
Potency [17]: inactive
outcome [20]: inactive
Potency [11]: inactive
outcome [12]: inactive
